# An excerpt weighted towards active compounds, which were near 2.4% of everything screened.
# D2 antagonist: antagonists of human D2 dopamine receptor; P14416; HEK293 TREx D2 cells, calcium flux, dopamine EC80; inhibition, % at 10 µM; 2% of 340,000 active; AID 485344; in the data active means inhibition above about 30%; inactive means below that, where a call was filed; further: 0% is about no effect
#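 In this primary screen, negative modulation is detected by tracking calcium flux after an EC80 dopamine challenge in inducible HEK293 T-REx D2 cells preexposed to test compound for 180 s.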
# D2 ag-1: agonists of human D2 dopamine receptor; activation, % at 2 µM; 0.53% of 340,000 active; HEK293 T-REx D2 cells, calcium flux agonist mode; AID 485358; P14416;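 active means activation over 3 SD above normal in the single-dose calcium agonist read, cut at about 30% in these data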; further: 0% is about no effect
#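 In this primary screen, compounds producing a positive calcium signal within 180 s of addition to tetracycline-induced, force-coupled HEK293 Trex D2 cells are flagged; cells are dye-loaded with a no-wash calcium kit beforehand.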
# D2 ag-2: activates the human D2 dopamine receptor. P14416. DiscoveRx PathHunter D2 beta-arrestin, luminescence, 90 min; 100% = 57 uM dopamine signal. activation, % (no concentration beside the values). 0.084% of 360,000 active. AID 624465; in the data active means activation above about 40%; inconclusive means between about 15% and that limit
#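 DiscoveRx PathHunter D2 beta-arrestin cells (2,100/well) attached overnight, then compound-stimulated 90 min at 37 C in HBSS/10 mM HEPES/0.1% Tween-20 buffer; beta-galactosidase complementation read by luminescence after 1 h at ambient temperature. Dopamine 57 uM final (EC100) as control.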
# D2 PAM-1: positive allosteric modulators of human D2 dopamine receptor. P14416. DiscoveRx D2 beta-arrestin cells, luminescence, 90 min; 100% = 57 uM dopamine signal. potentiation, % (concentration not given with the values). 0.23% of 360,000 active. AID 624464; in the data active means potentiation above about 50%; inconclusive means mostly about 30% to 49%
#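 PathHunter D2 cells, attached overnight at 37 deg C, received compound in DMSO plus dopamine at EC20 (50 nM final) for 90 min at 37 deg C. Beta-arrestin recruitment was read as luminescence after 1 h with detection reagent at ambient temperature.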
# D2 PAM-2: positive allosteric modulators of human D2 dopamine receptor; P14416; HEK293 T-REx D2, calcium flux, EC20 dopamine potentiation; potentiation, % at 10 µM; 0.34% of 340,000 active;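 active means potentiation over 3 SD above the plate norm, cut at about 30% in these data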; further: 0% is about no effect
#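 Potentiation of an EC20 dopamine calcium response is measured in a force-coupled, tetracycline-inducible Hek293 Trex D2 line. Compound-only kinetic reads over 180 s flag agonists before dopamine addition.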
# D3 ag: confirmation of human D3 dopamine receptor agonists, beta-arrestin; shares compounds with D2 ag-1; DiscoveRx D3 beta-arrestin cells, luminescence, 90 min; Potency, µM (highest dose often 76.9 µM), inactives show at the highest dose activation, most hits filed as activators; 4% of 2,300 active;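 further: potency means the concentration at half of the fitted maximal effect; 100% = dopamine control response; nearly all actives have a fitted effect of over 70% in size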
# Target sequence (P35462 whole entry, looked up): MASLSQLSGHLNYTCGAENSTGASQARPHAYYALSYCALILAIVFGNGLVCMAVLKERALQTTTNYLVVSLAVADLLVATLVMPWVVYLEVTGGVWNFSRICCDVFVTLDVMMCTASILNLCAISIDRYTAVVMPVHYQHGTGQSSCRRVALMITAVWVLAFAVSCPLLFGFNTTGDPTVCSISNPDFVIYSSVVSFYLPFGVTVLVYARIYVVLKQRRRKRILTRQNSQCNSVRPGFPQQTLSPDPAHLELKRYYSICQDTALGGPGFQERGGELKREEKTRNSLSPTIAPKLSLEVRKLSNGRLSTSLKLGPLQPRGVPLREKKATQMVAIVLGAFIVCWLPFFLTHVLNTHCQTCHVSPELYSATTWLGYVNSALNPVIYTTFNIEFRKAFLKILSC
# D2 ag-3: counter-screen for D3 agonists: human D2 dopamine receptor agonism. 5.9% of 2,300 active. shares compounds with D2 ag-1. Potency, µM (series often up to 76.9 µM), for inactives: top-dose activation, most hits filed as activators. DiscoveRx PathHunter D2 beta-arrestin, luminescence, 90 min; response scale: percent relative to full dopamine signal; further: potency means the concentration at half of the fitted maximal effect; % of control where 0% means no effect; nearly all actives have a fitted effect of over 70% in size
# Numbers without * were called inactive; ? = inconclusive; · = no result given. Unless noted, the call rests on the fitted dose curve; in most records, active means well fitted activation curve with a large enough effect; inconclusive means small, poorly fitted or top-dose-only effect; inactive means flat fitted curve, though single readings scatter.
SMILES,D2 antagonist,D2 ag-1,D2 ag-2,D2 PAM-1,D2 PAM-2,D3 ag,D2 ag-3
CN(CC(=O)Nc1ccc(F)cc1)C(=O)Cn1c(=O)oc2ccccc21,11,0,3,5,5,-5%,-2%
COCCn1c(=S)[nH]c2cc(C(=O)NC(C)C)ccc2c1=O,2,0,-2,13,20,·,·
OC(COCc1ccccc1)CN1CCN(c2ccccc2F)CC1 (configuration not stated),111*,64*,6,-29,-22,?,?
COc1ccc(NC(=O)c2sc3nc4c(cc3c2N)CN(C(C)C)CC4)c(OC)c1,·,1,·,·,-3,·,·
COc1cccc(-n2c(N)cc(=O)nc2SCC(=O)N2CCN(c3ccccc3)CC2)c1,9,21,-2,-6,-9,-5%,6%
Cc1cc(NC(=O)Cn2ccsc2=N)c([N+](=O)[O-])cc1C,22,0,-7,7,-19,·,·
Nc1cccc(O)c1,6,0,4,1,13,-2%,-3%
Cc1cc(-c2ccc(C)c(S(=O)(=O)NCCCN3CCN(c4ccccc4F)CC3)c2)on1,76*,70*,11,-8,-24,?,?
CC1CCC(NC(=O)CCNS(=O)(=O)c2ccccc2)CC1 (configuration not stated),12,1,-2,2,-8,·,·
O=C(Cn1cc(C(=O)c2ccccc2)c(=O)c2cc3c(cc21)OCCO3)Nc1ccc(F)c(F)c1,·,0,·,·,0,·,·
Cc1occc1-c1nnc(SCC(=O)Nc2nc3ccccc3s2)o1,-19,45*,6,-2,-22,-4%,-2%
CCc1ccc(-n2c(=O)c3sc4ccccc4c3n(Cc3cccc(F)c3)c2=O)cc1,·,0,·,·,-2,·,·
O=C(NCC(c1ccco1)N1CCN(c2ccccc2F)CC1)C(=O)NC1CCCCC1 (configuration not stated),9,2,6,-2,8,·,·
CC(C)OP(=O)(OC(C)C)C(Nc1cccc(C(=O)O)c1)c1ccccc1 (configuration not stated),3,0,0,-2,-11,·,·
CCOc1ccc(S(=O)(=O)Nc2cccc(C(=O)N3CCN(c4cccc(OC)c4)CC3)c2)cc1,·,·,?,-20,·,?,25%
COc1ccccc1-c1nc(S(=O)(=O)c2ccccc2)c(N2CCC(C)CC2)o1,·,·,·,·,1,·,·
COCCN=c1scc(-c2ccco2)n1/N=C/c1ccc(O)c(O)c1O,77*,68*,70*,88*,-30,35µM*,35µM*
FC(F)(F)c1cc(-c2ccccc2)nc(NC2CCCC2)n1,11,58*,-3,-5,-10,-7%,-1%
COc1ccccc1N1CCN(C(CNS(=O)(=O)c2cccs2)c2cccnc2)CC1 (configuration not stated),7,6,-3,-16,-9,·,·
C=CCn1c(SCC(=O)c2ccc(O)c(O)c2)nnc1-c1cccc(OC)c1,2,41*,1,-4,-45,5%,9%
N#Cc1ccsc1NC(=O)CN1CCN(c2ccc(O)cc2)CC1,14,4,12,?,13,·,·
CC(=O)CC(C)(C)Nc1nc2ccc([N+](=O)[O-])cc2o1,39*,0,-2,-6,2,-8%,-2%
CCn1c(=O)n(CC)c2cc(N3CCCCC3)c(NC(=O)Nc3ccccc3Cl)cc21,·,4,·,·,5,·,·
NCCCn1cnc2ccccc21,3,1,-5,-1,·,-2%,1%
COc1ccccc1NC(=S)NNC(=O)c1nn(C)c(C)c1Br,-4,2,-6,-13,-6,·,·
SMILES,D2 antagonist,D2 ag-1,D2 ag-2,D2 PAM-1,D2 PAM-2,D3 ag,D2 ag-3
Cc1ccc(NC(=O)C[n+]2cc(-c3ccccc3)n3c2CCC3)cc1,56*,71*,-2,-12,-30,-10%,2%
Cc1ccccc1NC(=O)NCCCN1CCN(C)CC1,3,0,2,5,9,·,·
CC(=O)Nc1ccc(OCC(O)CN2CCN(c3ccc(Cl)cc3)CC2)cc1 (configuration not stated),40*,1,-1,-43,-39,5%,-2%
CCS(=O)(=O)N1CCN(C(C)CCc2ccccc2)CC1 (configuration not stated),28,61*,13,3,-21,?,?
O=C(N/N=C/c1ccc(N2CCOCC2)s1)c1ccccc1Cl,7,2,-4,1,3,·,·
O=C(CN1CCC2(CC1)OCCO2)c1ccc2cc[nH]c2c1,-5,2,-2,-9,2,·,·
CCN1CCC2(CC1)C(C#N)=C(N)Oc1c2sc2nc(C)cc(C)c12,53*,67*,6,-16,-23,16%,8%
CN1CCN(C(=O)N2c3ccccc3C=Cc3ccccc32)CC1,-11,54*,-1,-10,-18,-4%,-4%
CC(C)c1cnc2c(c1SCc1cccc(C(F)(F)F)c1)c(=O)n(C)c(=O)n2C,·,0,·,·,-5,·,·
Cc1ccc(C)c(CN2C(=O)C3(c4ccccc42)N(c2ccc(Cl)cc2)C(=O)CS3(=O)=O)c1 (configuration not stated),·,-1,·,·,-6,·,·
O=C(NC1CCCCC1)c1cccc2c1C(=O)c1ccc(N3CCCC3)cc1S2(=O)=O,·,·,-2,-8,·,·,·
COc1cccc(CNS(=O)(=O)c2ccc3[nH]c4c(c3c2)CCCCC4)c1,·,1,·,·,·,·,·
O=C(CN1CCCN(Cc2ccccc2F)S1(=O)=O)Nc1ccc(F)c(Cl)c1,·,-1,·,·,-16,·,·
CC(C)Cc1ccc(C(C)C(=O)Nc2cccnc2)cc1 (configuration not stated),22,12,-7,-6,-16,·,·
Cc1c2c(nc3c(C)cccc13)OC(C)C2 (configuration not stated),26,23,0,0,5,4%,12%
Cc1cccc(CNC(=O)CCCN2C(=O)c3cccnc3Oc3ccccc32)c1,·,-1,·,·,4,·,·
COC(=O)c1ccc(N/C=C/C(=O)c2ccccc2)cc1,18,0,-2,1,12,-5%,-4%
O=S(=O)(c1ccc(-c2csc(=Nc3ccc(OC(F)(F)Cl)cc3)n2CCCO)cc1)N1CCCC1,·,0,·,·,15,·,·
CCOc1ccc(-c2cnc(NCc3ccc(OC)cc3OC)n2C)cc1,·,1,·,·,-20,·,·
COc1cccc(Cn2cc(C(=O)c3ccc(Cl)cc3)c(=O)c3ccccc32)c1,·,0,·,·,0,·,·
COCC1CCN(C(=O)c2cc(COc3ccc(OC)c4ccccc34)on2)C1 (configuration not stated),·,·,2,24,·,·,·

# High-throughput results from PubChem BioAssay.
